Several values for one entry are separate records, joined by “and”; a condition that tells them apart may be missing. Equal entries are not always repeated. Inconclusive results are not listed. Activity calls are given as the source filed them. Rule for the calls: active = hit-call score of the fitted dose curve at least 0.9, where 1 is the maximum; inconclusive = response in the unintended direction; inactive = score below 0.9.
Test system: not listed separately
Test: TOX21_p53_BLA_p5_viability: Viability Assessment in the Tox21 HCT-116 p53 Agonism Beta-lactamase Assay, Phase 5 (AID 2283600)
Procedure, shortened: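 Decreased CellTiter-Glo luminescence denotes lost viability. Exposure: 16 h at 37C, 5% CO2, with compounds from DMSO stocks diluted 217-fold in wells of 4000 cells.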

Compound	outcome	AC50
CCCCC#N	inactive	–
Oc1cc(Cl)c(Cl)c(Cl)c1Cl	inactive	–
O=NN1CCN(N=O)CC1	inactive	–
NCC(O)c1ccc(O)cc1 (stereo unspecified)	inactive	–
CCCCCCCCCCCCN=C(N)N	inactive	–
C[C@]12CCC(=O)C[C@@H]1CC[C@@H]1[C@@H]2CC[C@@]2(C)[C@H]1CC[C@]2(C)O	inactive	–
CCC1(c2ccccc2)C(=O)NC(=O)NC1=O	inactive	–
C[C@@H]1CC[C@@]2(OC1)O[C@H]1[C@@H](O)[C@H]3[C@@H]4CC[C@H]5C[C@@H](O[C@@H]6O[C@H](CO)[C@H](O[C@@H]7O[C@H](CO)[C@@H](O)[C@H](O[C@@H]8OC[C@@H](O)[C@H](O)[C@H]8O)[C@H]7O[C@@H]7O[C@H](CO)[C@@H](O)[C@H](O[C@@H]8O[C@H](CO)[C@@H](O)[C@H](O)[C@H]8O)[C@H]7O)[C@H](O)[C@H]6O)[C@H](O)C[C@]5(C)[C@H]4CC[C@]3(C)[C@H]1[C@@H]2C	–	33.3 µM (active)
O=[N+]([O-])c1ccc([As](=O)(O)O)cc1	inactive	–
CCOC(=O)C1(c2ccccc2)CCN(CCC(C#N)(c2ccccc2)c2ccccc2)CC1	inactive	–
CCCC(C)(COC(N)=O)COC(=O)NC(C)C (stereo unspecified)	inactive	–
CCN(CC)CCO[C@H]1CC[C@@]2(C)C(=CC[C@@H]3[C@@H]2CC[C@]2(C)C(=O)CC[C@@H]32)C1	inactive	–
C[C@]12C[C@H]3S[C@H]3C[C@@H]1CC[C@@H]1[C@@H]2CC[C@]2(C)[C@@H](O)CC[C@@H]12	inactive	–
Nc1c(Br)cc([N+](=O)[O-])cc1[N+](=O)[O-]	inactive	–
O=c1oc2ccccc2c(O)c1Cc1c(O)c2ccccc2oc1=O	inactive	–
BrCCc1ccccc1	inactive	–
CC(C)CON=O	inactive	–
c1ccc2c(c1)cc1ccc3cccc4ccc2c1c34	inactive	–
CCC[CH2][Sn]([CH2]CCC)([CH2]CCC)[O][Sn]([CH2]CCC)([CH2]CCC)[CH2]CCC	–	1.37 µM (active)

Biological target: Cellular tumor antigen p53 (Homo sapiens) (UniProt P04637)
Test: TOX21_p53_BLA_p4_ratio: Tox21 HCT-116 p53 Agonism Beta-lactamase Assay, Ratio, Phase 4 (AID 2283601)
Procedure, shortened: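 HCT-116 p53 beta-lactamase reporter cells (4000/well) preincubated 5 h, then compound (217-fold dilution of DMSO stock) for 16 h at 37C. CCF4-AM substrate added 2 h at room temperature; 460/530 nm emission ratio fitted upward versus DMSO.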

Chain of Cellular tumor antigen p53 (Homo sapiens) (P04637 whole entry, looked up): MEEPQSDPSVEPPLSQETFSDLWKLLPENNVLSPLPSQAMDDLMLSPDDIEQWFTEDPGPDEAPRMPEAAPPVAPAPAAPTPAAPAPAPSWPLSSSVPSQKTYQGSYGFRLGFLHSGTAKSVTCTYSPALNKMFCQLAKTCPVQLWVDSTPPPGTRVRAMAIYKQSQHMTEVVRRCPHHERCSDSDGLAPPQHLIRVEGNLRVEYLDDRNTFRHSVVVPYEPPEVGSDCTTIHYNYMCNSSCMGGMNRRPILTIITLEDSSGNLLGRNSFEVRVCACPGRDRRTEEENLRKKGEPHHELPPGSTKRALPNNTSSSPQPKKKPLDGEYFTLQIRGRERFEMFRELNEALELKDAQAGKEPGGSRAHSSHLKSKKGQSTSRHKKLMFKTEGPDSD

Compound	outcome	AC50
Clc1ccc([C@@H]2C[C@H]3CC[C@@H]2N3)cn1	inactive	–
CCCCC#N	inactive	–
Oc1cc(Cl)c(Cl)c(Cl)c1Cl	–	7.69 µM (active)
CC(=O)Nc1cc([As](=O)(O)O)ccc1O	inactive	–
CCOP(=O)(OCC)SCCSCC (tested in a mixture with another compound)	inactive	–
CC(C)CC(C)N (stereo unspecified)	inactive	–
CCCCCc1cc(O)c2c(c1)OC(C)(C)c1ccc(C)cc1-2	–	29.9 µM (active)
O=NN1CCN(N=O)CC1	inactive	–
O=c1ccc2cc(O[C@@H]3O[C@H](CO)[C@@H](O)[C@H](O)[C@H]3O)c(O)cc2o1	–	10.9 µM (active)
NCC(O)c1ccc(O)cc1 (stereo unspecified)	inactive	–
CN[C@H]1C[C@@H](N)[C@H](O)[C@@H](O[C@@H]2O[C@H](CO)[C@H](O)[C@@H]3OC4(O[C@H]23)O[C@H](C(N)CO)[C@H](O)[C@H](O)C4O)[C@@H]1O (stereo partly specified)	inactive	–
CCCCCCCCCCCCN=C(N)N	inactive	–
C[C@]12CCC(=O)C[C@@H]1CC[C@@H]1[C@@H]2CC[C@@]2(C)[C@H]1CC[C@]2(C)O	inactive	–
Clc1ccc(-c2ccc(Cl)c(Cl)c2Cl)c(Cl)c1Cl	inactive	–
Cc1ccccc1-n1c(C)nc2ccccc2c1=O	inactive	–
CC(C)(O)[C@@H]1[C@H]2OC(=O)[C@@H]1[C@]1(O)C[C@H]3O[C@]34C(=O)O[C@H]2[C@]14C (tested in a mixture with another compound)	inactive	–
C[C@@H]1CC[C@@]2(OC1)O[C@H]1[C@@H](O)[C@H]3[C@@H]4CC[C@H]5C[C@@H](O[C@@H]6O[C@H](CO)[C@H](O[C@@H]7O[C@H](CO)[C@@H](O)[C@H](O[C@@H]8OC[C@@H](O)[C@H](O)[C@H]8O)[C@H]7O[C@@H]7O[C@H](CO)[C@@H](O)[C@H](O[C@@H]8O[C@H](CO)[C@@H](O)[C@H](O)[C@H]8O)[C@H]7O)[C@H](O)[C@H]6O)[C@H](O)C[C@]5(C)[C@H]4CC[C@]3(C)[C@H]1[C@@H]2C	–	76.9 µM (active)
CC(C)OC(=O)Cc1ccccc1	inactive	–
BrC(Br)C(Br)(Br)Br	inactive	–
O=[N+]([O-])c1ccc([As](=O)(O)O)cc1	inactive	–
CCOC(=O)C1(c2ccccc2)CCN(CCC(C#N)(c2ccccc2)c2ccccc2)CC1	–	43.7 µM (active) and 8.27 µM (active)
CCCC(C)(COC(N)=O)COC(=O)NC(C)C (stereo unspecified)	inactive	–

— PubChem BioAssay (EPA / NIEHS)
